GLD-1 TGE inh = GLD-1-TGE RNA interaction inhibition (C. elegans); Q17339; purified GLD-1 + fluorescein TGE RNA, fluorescence polarization; inhibition, % at 5.96 µM; 320,000 compounds, 0.44% hits;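 active = percent inhibition above a per-plate cutoff, the plate mean of test compounds plus 3 SD, cut at about 30% in these data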
eLon inh = inhibitors of E. coli Lon protease; inhibition, % at 7.94 µM; purified E. coli Lon protease, fluorescence polarization; P0A9M0; 360,000 compounds, 0.42% hits; AID 602123; in the data active = inhibition above about 13%, passing the limit was not always enough
EBV gp42 block = inhibitors of Epstein-Barr virus glycoprotein 42; inhibition, % (tested at 21.74 µM); Fluorescence polarization binding assay, mP read-out; 220,000 compounds, 0.42% hits; Q1HVG2; in the data active = inhibition above about 50%
Target sequence (Q1HVG2 whole entry, looked up): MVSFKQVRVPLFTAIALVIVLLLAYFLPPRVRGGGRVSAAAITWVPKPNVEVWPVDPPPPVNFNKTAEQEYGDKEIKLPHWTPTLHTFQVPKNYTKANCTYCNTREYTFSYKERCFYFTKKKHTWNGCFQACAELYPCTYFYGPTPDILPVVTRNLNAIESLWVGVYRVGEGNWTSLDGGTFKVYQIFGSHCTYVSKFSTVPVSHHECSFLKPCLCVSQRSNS
MCL1 BIM primary = inhibitors of human MCL1 binding to BIM-BH3 peptide | Q07820 | inhibition, % at 10.9 µM | GST-MCL1 / FITC-Bim-BH3 fluorescence polarization | AID 2057 | 320,000 compounds, 0.68% hits;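 active = inhibition above the mean inhibition of all tested compounds plus 3 SD, set per campaign, cut at about 40% in these data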;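 also: higher means more loss of mP so more displacement of Bim peptide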
MEX-5 binding = C. elegans MEX-5 TCR-2 RNA binding activity. Q9XUB2. MEX-5/FITC-TCR2 RNA binding, fluorescence polarization; stronger effect = lower value. activity score (negative = inhibition of binding), % at 10 µM. 300,000 compounds, 0.38% hits;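 active = inhibition past about -25% in most replicates, and total fluorescence under double the plate's negative control median, limit read from the data; inconclusive = replicates evenly split on the limit, or fluorescence at least double controls; inactive = too little inhibition in most replicates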
BCLXL inh = inhibitors of human Bcl-xL; AID 2129; GST-Bcl-xL / FITC-Bim BH3 peptide fluorescence polarization; Q07817; 320,000 compounds, 0.7% hits; inhibition, % at 10.9 µM;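 active = inhibition above the mean of all tested compounds plus 3 SD, cutoff set per campaign, cut at about 30% in these data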;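 also: inhibitors lower millipolarization by displacing the labeled peptide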
Target sequence (Q07817 whole entry, looked up): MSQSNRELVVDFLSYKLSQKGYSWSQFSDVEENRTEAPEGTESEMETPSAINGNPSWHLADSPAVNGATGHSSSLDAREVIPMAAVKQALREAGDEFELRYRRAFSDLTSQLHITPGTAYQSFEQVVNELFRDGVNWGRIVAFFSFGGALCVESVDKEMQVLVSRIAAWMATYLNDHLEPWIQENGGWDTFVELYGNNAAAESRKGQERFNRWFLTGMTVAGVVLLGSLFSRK
Bcl-xL conf = Bcl-xL (human) inhibition, MCL1 counter-screen confirmation | shares compounds with MCL1 BIM primary | AID 2166 | inhibition, % at 10.9 µM | GST-Bcl-xL / FITC-Bim BH3 peptide FP binding | 1,700 compounds, 54% hits;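 active = inhibition above a cutoff equal to the mean inhibition of all tested compounds plus 3 SD, cut at about 30% in these data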
MCL1 BIM confirm = MCL1-BIM-BH3 interaction inhibition, confirmation. inhibition, % at 10.9 µM. shares compounds with MCL1 BIM primary. AID 2168. 1,700 compounds, 61% hits. GST-MCL1 / FITC-Bim-BH3 fluorescence polarization;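 active = inhibition above the average of all tested compounds plus 3 SD, cut at about 40% in these data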
eLon confirm = E. coli Lon inhibition confirmation; shares compounds with eLon inh; purified E. coli Lon, fluorescence polarization; inhibition, % at 7.94 µM; 1,400 compounds, 31% hits; AID 602230; in the data active = inhibition above about 16%
Large screens that a line does not name were inactive (follow-up assays come after a bar, where shown). Rows were chosen to be rich in hits. Some 1.5% of all compounds tested hit in one or more screens of this group.

O=C(C1COc2ccccc2O1)N1CCN(c2ccccc2Cl)CC1 (stereo not given)	none
O=Cc1ccc2noc(-c3ccc(F)cc3)c2c1	GLD-1 TGE inh 103, eLon inh 20, EBV gp42 block 151, MCL1 BIM primary 106, MEX-5 binding inconclusive, BCLXL inh 101 | Bcl-xL conf 123 | MCL1 BIM confirm 163 | eLon confirm 110
CN(C)CCN(C)Cc1c2ccccc2c(CN(C)CCN(C)C)c2ccccc12	GLD-1 TGE inh 123, eLon inh 125, MCL1 BIM primary 189, MEX-5 binding -64, BCLXL inh 172 (no result: EBV gp42 block) | Bcl-xL conf 77 | MCL1 BIM confirm 102 | eLon confirm 47
COC(=O)C1=C(C)N(CC(C)C)C(=O)/C1=C\c1cccs1	none
CN1CCc2c(sc3c2C(=O)NC(c2ccccn2)N3)C1 (stereo not given)	GLD-1 TGE inh 37, eLon inh 24, MCL1 BIM primary 66, MEX-5 binding -51, BCLXL inh 64 | Bcl-xL conf 41 | MCL1 BIM confirm 52 | eLon confirm inactive
CCc1cccc2c(C(=O)CN3C(=O)NC4(CCCCC4)C3=O)c[nH]c12	none (no result: EBV gp42 block, MCL1 BIM primary, MEX-5 binding, BCLXL inh)
COc1ccc(OCCCn2cc(/C=C3/C(=N)N4C=C(C)SC4=NC3=O)c3ccccc32)cc1	none
C/C(CS(=O)(=O)c1ccc(Cl)cc1)=N/NC(N)=S	none
CC(C)(C)c1ccc(C(=O)NC(=S)N2CCCC2)cc1	none (no result: EBV gp42 block)
COCC1CCN(Cc2c(C(=O)N3CCN(C4CCCCC4)CC3)nc3ccccn23)C1 (stereo not given)	eLon inh 26, MCL1 BIM primary 57, BCLXL inh 52 (no result: EBV gp42 block) | Bcl-xL conf inactive | MCL1 BIM confirm inactive | eLon confirm inactive
Clc1ccc(C2=CC(c3ccco3)n3ncnc3N2)cc1 (stereo not given)	GLD-1 TGE inh 141, eLon inh 139, EBV gp42 block 80, MCL1 BIM primary active, MEX-5 binding -91, BCLXL inh 189 | Bcl-xL conf 51 | MCL1 BIM confirm 76 | eLon confirm 75
CC1(c2nnnn2Cc2ccccc2)CCC(=O)N1CCc1ccccc1F (stereo not given)	none (no result: GLD-1 TGE inh, EBV gp42 block, MCL1 BIM primary, MEX-5 binding, BCLXL inh)
CC(=O)Nc1cccc(NC(=O)COc2nncc3ccccc23)c1	none
O=C(O)c1[nH]c2ccccc2c1C(c1cc(Cl)cc([N+](=O)[O-])c1O)c1c(C(=O)O)[nH]c2ccccc12	eLon inh 28, MCL1 BIM primary 51, MEX-5 binding -61 (no result: EBV gp42 block) | Bcl-xL conf inactive | MCL1 BIM confirm inactive | eLon confirm 19
Clc1ccccc1C1=CC(c2ccco2)n2ncnc2N1 (stereo not given)	eLon inh 31, MCL1 BIM primary 50, BCLXL inh 49 | Bcl-xL conf 34 | MCL1 BIM confirm 44 | eLon confirm inactive
O=c1c2ccccc2[nH]c2ccc(O)cc12	GLD-1 TGE inh 108, eLon inh 84, MCL1 BIM primary 89, BCLXL inh 74 (no result: EBV gp42 block) | Bcl-xL conf 98 | MCL1 BIM confirm 145 | eLon confirm 71
CCNc1cc(O)ccc1C	GLD-1 TGE inh 137, eLon inh 117, MCL1 BIM primary 164, BCLXL inh 138 (no result: EBV gp42 block, MEX-5 binding) | Bcl-xL conf 73 | MCL1 BIM confirm 85 | eLon confirm 89
O=C(CC(c1ccccc1)c1cc(Br)ccc1O)N1CCCC1 (stereo not given)	none
O=c1cc(O)c2ccc(O)cc2o1	none
